# In PubChem BioAssay AID1159580 (chemical genetic matrix, 2015):
# Where “and” joins values, the source holds several entries; their conditions need not be identical. Equal entries are not always repeated. About 2,000 (36%) of roughly 5,500 compounds were called active. Another 18% or so got no clear call; they are omitted. The list shows a part of the results. Values without a mark were called inactive. Rule as the data show it: active = normalized growth mostly below about 0.91 (no sharp cut-off); inconclusive = no clear call, values can overlap the other calls; inactive = mostly above about 0.92.
# Experiment: chemical genetic growth profiling, strain panel (AID 1159580);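 also: tested at 20 µM; growth read once vehicle control cultures reached saturation at 30 °C; 1 = growth at the plate median or of vehicle wells; lower values mean less growth of the strain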
# Conditions: S. cerevisiae deletion strains, growth OD
smiles,measurement,setting,value
COc1cc2c(cc1OC)[C@@H]1C(=O)c3ccc4c(c3O[C@@H]1CO2)CC(C(C)C)O4 (some centres not stated),normalized growth,"locus YAL021C, strain ccr4, hits give low values",0.989
same,normalized growth,"locus YAL026C, strain drs2, hits give low values",0.969
same,normalized growth,"locus YAL030W, strain snc1, hits give low values",0.998
same,normalized growth,"locus YBL061C, strain skt5, hits give low values",1
same,normalized growth,"locus YBR009C, strain hhf1, hits give low values",0.938
same,normalized growth,"locus YBR021W, strain FUR4, hits give low values",0.993
same,normalized growth,"locus YBR023C, strain chs3, hits give low values",0.981
same,normalized growth,"locus YBR171W, strain sec66, hits give low values",0.974
same,normalized growth,"locus YBR229C, strain ROT2, hits give low values",0.994
same,normalized growth,"locus YBR231C, strain swc5, hits give low values",0.932
same,normalized growth,"locus YBR279W, strain paf1, hits give low values",0.982
same,normalized growth,"locus YCL011C, strain gbp2, hits give low values",0.991
same,normalized growth,"locus YCL016C, strain dcc1, hits give low values",0.984
same,normalized growth,"locus YCL029C, strain bik1, hits give low values",1.02
same,normalized growth,"locus YCL061C, strain MRC1, hits give low values",0.96
same,normalized growth,"locus YCL069W, strain vba3, hits give low values",0.99
same,normalized growth,"locus YCR088W, strain abp1, hits give low values",0.99
same,normalized growth,"locus YDL005C, strain med2, hits give low values",0.978
same,normalized growth,"locus YDL035C, strain GPR1, hits give low values",0.972
same,normalized growth,"locus YDL040C, strain nat1, hits give low values",0.985
same,normalized growth,"locus YDL074C, strain BRE1, hits give low values",0.952
same,normalized growth,"locus YDL101C, strain DUN1, hits give low values",0.982
same,normalized growth,"locus YDL185W, strain tfp1, hits give low values",1.01
same,normalized growth,"locus YDL192W, strain arf1, hits give low values",1.01
same,normalized growth,"locus YDR001C, strain nth1, hits give low values",0.987
same,normalized growth,"locus YDR069C, strain doa4, hits give low values",1
same,normalized growth,"locus YDR101C, strain arx1, hits give low values",0.998
same,normalized growth,"locus YDR137W, strain rgp1, hits give low values",0.89
same,normalized growth,"locus YDR150W, strain NUM1, hits give low values",1.01
same,normalized growth,"locus YDR159W, strain sac3, hits give low values",0.957
same,normalized growth,"locus YDR162C, strain NBP2, hits give low values",0.941
same,normalized growth,"locus YDR195W, strain ref2",0.982
same,normalized growth,"locus YDR297W, strain sur2, hits give low values",0.972
same,normalized growth,"locus YDR318W, strain mcm21, hits give low values",1
same,normalized growth,"locus YDR334W, strain swr1, hits give low values",0.99
same,normalized growth,"locus YDR335W, strain msn5, hits give low values",1.01
same,normalized growth,"locus YDR388W, hits give low values",1.01
same,normalized growth,"locus YDR392W, strain spt3, hits give low values",0.707 (active)
same,normalized growth,"locus YDR502C, strain sam2, hits give low values",0.998
same,normalized growth,"locus YEL003W, strain gim4, hits give low values",0.959
same,normalized growth,"locus YEL037C, strain rad23, hits give low values",0.999
same,normalized growth,"locus YEL061C, strain CIN8 (second series), hits give low values",0.99
same,normalized growth,"locus YEL061C, strain CIN8, hits give low values",1
same,normalized growth,"locus YER015W, strain faa2, hits give low values",0.965
same,normalized growth,"locus YER016W, strain bim1, hits give low values",0.984
same,normalized growth,"locus YER110C, hits give low values",1.01
same,normalized growth,"locus YER111C, strain swi4, hits give low values",1.01
same,normalized growth,"locus YER155C, strain BEM2 (second series), hits give low values",0.931
same,normalized growth,"locus YER155C, strain BEM2, hits give low values",1
same,normalized growth,"locus YER167W, strain BCK2, hits give low values",1
same,normalized growth,"locus YFR010W, strain ubp6, hits give low values",0.98
same,normalized growth,"locus YGL078C, strain dbp3, hits give low values",1.01
same,normalized growth,"locus YGL086W, strain mad1, hits give low values",0.985
same,normalized growth,"locus YGL167C, strain pmr1, hits give low values",0.987
same,normalized growth,"locus YGL173C, strain kem1, hits give low values",0.977
same,normalized growth,"locus YGL227W, strain vid30, hits give low values",0.975
same,normalized growth,"locus YGL240W, strain doc1, hits give low values",0.956
same,normalized growth,"locus YGL248W, strain PDE1, hits give low values",0.979
same,normalized growth,"locus YGL253W, strain hxk2, hits give low values",0.96
same,normalized growth,"locus YGR135W, strain pre9, hits give low values",1.02
same,normalized growth,"locus YGR252W, strain gcn5, hits give low values",0.895
same,normalized growth,"locus YHR013C, strain ard1, hits give low values",0.998
same,normalized growth,"locus YHR027C, strain rpn1, hits give low values",0.993
same,normalized growth,"locus YHR030C, strain SLT2, hits give low values",1.01 and 1.04
same,normalized growth,"locus YHR079C, strain IRE1 (second series), hits give low values",1.01
same,normalized growth,"locus YHR079C, strain IRE1, hits give low values",1.07
same,normalized growth,"locus YHR094C, strain hxt1, hits give low values",1.01
same,normalized growth,"locus YHR129C, strain ARP1, hits give low values",0.998
same,normalized growth,"locus YHR142W, strain chs7, hits give low values",0.986
same,normalized growth,"locus YHR200W, strain rpn10, hits give low values",1.02
same,normalized growth,"locus YIL066C, strain RNR3, hits give low values",0.945
same,normalized growth,"locus YIL073C, strain SPO22, hits give low values",1.03
same,normalized growth,"locus YIL125W, strain kgd1, hits give low values",0.989
same,normalized growth,"locus YIR030C, strain dcg1, hits give low values",1
same,normalized growth,"locus YJL092W, strain hpr5, hits give low values",0.994
same,normalized growth,"locus YJL095W, strain BCK1 (second series), hits give low values",0.98
same,normalized growth,"locus YJL095W, strain BCK1, hits give low values",0.944 and 1.04
same,normalized growth,"locus YJL115W, strain asf1, hits give low values",0.987
same,normalized growth,"locus YJL129C, strain trk1, hits give low values",0.92
same,normalized growth,"locus YJL134W, strain LCB3, hits give low values",1.01
same,normalized growth,"locus YJL154C, strain vps35, hits give low values",0.993
same,normalized growth,"locus YJL164C, strain tpk1, hits give low values",0.981
same,normalized growth,"locus YJL166W, strain qcr8, hits give low values",0.934
same,normalized growth,"locus YJL168C, strain set2, hits give low values",1.01
same,normalized growth,"locus YJL187C, strain SWE1 (second series), hits give low values",0.981
same,normalized growth,"locus YJR043C, strain POL32, hits give low values",0.976
same,normalized growth,"locus YJR066W, strain TOR1, hits give low values",0.987
